Test results reported in PubChem BioAssay.
Active and inactive are the calls of the source.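 The calls were made as follows, unless noted: active = viability at or under a set limit in both replicates, limit being median viability minus 3 SD (cut at about 48% in these data, passing the limit was not always enough); inconclusive = at or under the limit in just one replicate; inactive = at or above the limit in both replicates.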

How the values were obtained:
[1] = SK-BR-3 cell growth inhibitors, pilot screen, 24 h, human (AID 572;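 active = viability at or below 10% of carrier control in both of two separate runs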;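 also: compound exposure lasted between 18 and 24 h rather than exactly 24 h; 100% = carrier-treated control wells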); conditions: SK-BR-3 viability, CellTiter-Glo luminescence, at 10 µM, stronger effect = lower value
[2] = HUVEC growth inhibition – cell-based, human, primary screen (AID 575;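 active = viability at or below 30% in both replicate assays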;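 also: 100% = median of untreated cell wells with 0.1% DMSO on each plate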); conditions: HUVEC proliferation, CellTiter-Glo luminescence, 72 h; at 10 µM; stronger effect = lower value
[3] = growth inhibitors of H69AR lung tumor, primary screen, human, duplicate replicates (AID 580); conditions: H69AR lung tumor cells viability, ATP luminescence, 72 h; at 10 µM; stronger effect = lower value;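 also: 100% = mean luminescence of untreated wells and 0% = no signal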
[4] = reversal of MRP1-mediated doxorubicin resistance, pilot screen, H69AR cells, doxorubicin co-treatment (AID 601;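 active = viability loss from added drug above about 55%, and viability with drug at most 40%, in both replicates, limit read from the data, passing the limit was not always enough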); conditions: CellTiter-Glo, 72 h, at 10 µM; for differential viability (reversal): stronger effect = higher value
[5] = 384-well plate pilot, post-Golgi transport modulator project, inhibition of yeast transport mutant growth (AID 636; in the data active = inhibition above about 31%); conditions: absorbance 615 nm, about 18 h, stronger effect = higher value
[6] = growth suppression of yeast trafficking mutant, preliminary HTS, modulators of trafficking downstream of Golgi apparatus project, 1536-format plate, OD 615 nm (AID 637; in the data active = inhibition above about 30%); conditions: yeast transport mutant growth, absorbance 615 nm, 18 h; stronger effect = higher value
[7] = H69AR cells + 2 uM doxorubicin, measured here: viability with 2 uM doxorubicin, stronger effect = lower value
[8] = H69AR cells, compound alone cytotoxicity

Compound	viability [1]	viability [2]	viability [3]	differential viability (reversal) ([4]; H69AR cells + 2 uM doxorubicin)	viability [4, 7]	viability [4, 8]	inhibition [5]	inhibition [6]
Cc1ccc(NC(=O)CN(C)S(=O)(=O)c2cccc3nsnc23)cc1Cl	103% (inactive)	83.3% (inactive)	84.5% (inactive)	-7.79% (inactive)	92.2%	84.5%	1.76% (inactive)	-3.09% (inactive)
COC(=O)C1=C(C)Nc2ncnn2C1c1ccco1 (stereo unspecified)	80% (inactive)	91.8% (inactive)	85.9% (inactive)	4.73% (inactive)	81.2%	85.9%	-8.49% (inactive)	4.91% (inactive)
CN(C)CCCOC(=O)CCc1ccccc1	95% (inactive)	126% (inactive)	96.3% (inactive)	2.46% (inactive)	93.9%	96.3%	-4.73% (inactive)	-7.09% (inactive)
CCc1cccc2c3c([nH]c12)C(CC)(CC(=O)O)OCC3 (stereo unspecified)	113% (inactive)	72% (inactive)	100% (inactive)	1.21% (inactive)	99.1%	100%	1.56% (inactive)	0.67% (inactive)
COc1ccc(OCCOC(=O)c2cccc(-n3cnnn3)c2)cc1	90% (inactive)	107% (inactive)	100% (inactive)	7.56% (inactive)	92.6%	100%	-8.36% (inactive)	1.64% (inactive)
Cn1c(C(=O)NCc2cccnc2)cc2sccc21	115% (inactive)	102% (inactive)	93% (inactive)	-2.84% (inactive)	95.8%	93%	5.21% (inactive)	11.1% (inactive)
CC1(C)Cc2c(sc3c2C2=NCCN2C=N3)CS1	87% (inactive)	108% (inactive)	105% (inactive)	5.41% (inactive)	99.4%	105%	2.05% (inactive)	2.73% (inactive)
O=C(NCCCN1CCOCC1)c1cc(-c2ccc(Cl)cc2)on1	88% (inactive)	103% (inactive)	94.1% (inactive)	15.9% (inactive)	78.2%	94.1%	-6.8% (inactive)	0.55% (inactive)
COc1ccc(OC)c(S(=O)(=O)Nc2ccc(O)c3ccccc23)c1	6% (active)	3.38% (active)	1.73% (active)	-0.325% (inactive)	2.06%	1.73%	-2.5% (inactive)	-5.33% (inactive)
Cc1cccn2c(=O)c3cc(C#N)c(=NC(=O)c4ccncc4)n(Cc4ccco4)c3nc12	110% (inactive)	64.1% (inactive)	67% (inactive)	15.3% (inactive)	51.7%	67%	-1.58% (inactive)	7.74% (inactive)
CC(C)C12CN3CC(C(C)C)(CN(C1)C3c1ccc3c(c1)OCO3)C2=O (stereo unspecified)	117% (inactive)	91.8% (inactive)	85.5% (inactive)	-0.655% (inactive)	86.2%	85.5%	-1.6% (inactive)	0.18% (inactive)
CCOC(=O)c1[nH]c2ccc(C)cc2c1NC(=O)CN1CCCCC1	107% (inactive)	106% (inactive)	87.8% (inactive)	0.72% (inactive)	87.1%	87.8%	-5.73% (inactive)	-3.09% (inactive)
Cc1cccc(C(=O)N(C)c2nnc(-c3ccncc3)s2)c1	98% (inactive)	92.5% (inactive)	85.8% (inactive)	-3.53% (inactive)	89.4%	85.8%	-0.41% (inactive)	24.7% (inactive)
C=CCSc1nnc(-c2ccc(Cl)cc2Cl)o1	96% (inactive)	107% (inactive)	87.9% (inactive)	19.9% (inactive)	67.9%	87.9%	-5.47% (inactive)	0.73% (inactive)
O=C(Nc1ccc(N2CCOCC2)cc1)Nc1ccc2nc(-c3ccco3)c(-c3ccco3)nc2c1	71.5% (inactive)	16.6% (active)	13.5% (active)	-8.11% (inactive)	21.6%	13.5%	-7.73% (inactive)	-1.45% (inactive)
CCC1(C)Cc2c(sc3nc(SCC(=O)O)[nH]c(=O)c23)CO1 (stereo unspecified)	111% (inactive)	107% (inactive)	94.1% (inactive)	14.5% (inactive)	79.6%	94.1%	-1.6% (inactive)	-10% (inactive)
CN(C)c1ccc(C2C3=C(CCCC3=O)OC3=C2C(=O)CCC3)cc1	90% (inactive)	97% (inactive)	92.5% (inactive)	2.78% (inactive)	89.7%	92.5%	-5.73% (inactive)	-2.18% (inactive)
